# A number with no mark means an inactive call. Records with an inconclusive call do not appear. The source made the active and inactive calls. Unless noted, calls follow the shape of the dose curve; as a rule, active = well fitted curve in either direction with a large enough effect (not every such curve was filed as active); inconclusive = small, poorly fitted or top-dose-only effect, or another doubt; inactive = flat fitted curve, though single readings scatter.
# Assays:
# [1] = AP1 Signaling Pathway (AID 357); conditions: ME-180 AP-1-bla reporter, EGF-induced, beta-lactamase ratio, 5 h; at 17.2 µM (top of the series) unless noted; also: % is scaled to controls: 0 for no effect and ±100 for the full control effect
# Outline: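 ME-180 cells with beta-lactamase reporter under AP-1 response element, stimulated with EC50 EGF; compounds tested in titration series, 5 h at 37 °C. CCF4 substrate added 2.5 h at room temperature; 460/530 nm emission ratio gave %activity and AC50.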
# [2] = NFAT Signaling Pathway (AID 444); conditions: Jurkat NFAT-bla M1, carbachol, beta-lactamase ratio, 5 h; at 17.2 µM (top of the series) unless noted;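 also: carbachol stimulus at about its EC50 of 1 µM final; % is scaled to controls: 0 for no effect and ±100 for the full control effect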
# Outline: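 Read-out: CCF4 FRET ratio (460 nm/530 nm) after 1 h RT dye loading, used for %activity and AC50 from titration series. Cells: Jurkat NFAT-β-lactamase/M1 line, treated with compound plus 1 uM carbachol for 5 h, 37 °C.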
# [3] = Stat Signaling Pathway (AID 446); conditions: ME-180 SIE beta-lactamase reporter, IL-6 stimulated, 5 h; at 17.2 µM (top of the series) unless noted;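 also: ME-180 cervical cancer cells given 40 pM IL-6 alongside compound; SIE-controlled beta-lactamase reporter measured as 460/530 nm FRET emission ratio; % is scaled to controls: 0 for no effect and ±100 for the full control effect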
# Outline: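 ME-180 SIE-bla cells; overnight plating; cpd + IL-6 40 pM, 5 h, 37 C; LiveBLAzer 2.5 h RT; 460/530 nm emission ratio. Normalized to 300 pM IL-6 and 125 nM JAK inhibitor controls.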
# [4] = target: Cytochrome P450 1A2 (Homo sapiens) (UniProt P05177); assay: p450-cyp1a2 (AID 410; calls by dose curve; also: potency is read from the fitted curve at half-maximal effect;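 as to activity change, negative = inhibition: -100% = full effect of reference inhibitor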)
# Outline: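 Inhibition was calculated relative to 57 uM furafylline (full inhibition). The reaction used human CYP1A2 at 20nM with Luciferin-ME at its Km, 100uM, driven by an NADPH-regenerating system for 60 min at room temperature.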
# [5] = target: Glucocorticoid receptor (Homo sapiens) (UniProt P04150); assay: GR-GFP Redistribution (AID 450;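 active = compounds whose dose series gives a full or clear partial fitted curve of increased nuclear translocation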; also: potency is read from the fitted curve at half-maximal effect)
# [6] = target: Glucocorticoid receptor (Homo sapiens) (UniProt P04150); assay: GR-EFC Redistribution (AID 451; calls by dose curve; also: potency is read from the fitted curve at half-maximal effect); conditions: CHO-K1 GR-EFC translocation, beta-gal luminescence, 2 h
# Outline: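 Translocation of GR-ED fusion to nuclear EA restores b-gal, read by luminescence after 1 h room-temperature detection. Engineered CHO-K1 biosensor cells, 1,000/well, exposed 2 h at 37 C to titrations up to 46 uM final.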
# [7] = target: Mitogen-activated protein kinase 10 (Mus musculus) (UniProt Q61831); assay: JNK3 AlphaScreen Assay (AID 530);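 also: kinase came from lysate of stimulated human HepG2 cells; signal reports phosphorylation of biotinylated GST-cJun 1-79 at Ser73 with 10 µM ATP; % is scaled to controls: 0 for no effect and ±100 for the full control effect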
# Outline: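 Room-temperature AlphaScreen kinase assay; pre-activated HepG2 lysate as JNK3 source, biotin-GST-cJun(1-79) substrate, 10 uM ATP, compound 15 min preincubation.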
# [8] = target: 3',5'-cyclic-AMP phosphodiesterase 4B (Homo sapiens) (UniProt Q07343); assay: qHTS Assay for Inhibitors of PDE-IV (AID 607; active = well fitted activation curve with a large enough effect in the main read-out, with a control signal flat, not every such curve was filed as active; also: % of control where 0% means no effect)
# Outline: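 ACTOne HEK293 cells carry a modified cAMP-gated CNG channel and express endogenous PDE4; plated 1000 cells/well, compounds up to 22.9 uM final. Membrane-potential dye fluorescence (ex 535/em 590) was read; parental cells received 10 uM forskolin + 100 uM RO 20-1724.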
# [9] = target: Cytochrome P450 2D6 (Homo sapiens) (UniProt P10635); assay: qHTS Assay for Inhibitors and Substrates of Cytochrome P450 2D6 (AID 891; active = well fitted curve in the direction sought with a large enough effect; an effect the other way counts as inactive or inconclusive; also: nearly all actives have a fitted effect of over 60% in size; also: potency is read from the fitted curve at half-maximal effect)
# Outline: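 Human CYP2D6 (5 nM) with 30 uM Luciferin-ME EGE (at Km) in 100 mM KPO4, compound preincubated 10 min, then NADPH regeneration system for 60 min at room temperature. Luciferin read by luminescence; normalized to 1.43 uM quinidine.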
# [10] = target: Cytochrome P450 2C19 (Homo sapiens) (UniProt P33261); assay: qHTS Assay for Inhibitors and Substrates of Cytochrome P450 2C19 (AID 899; active = well fitted curve in the direction sought with a large enough effect; an effect the other way counts as inactive or inconclusive; also: % is scaled to controls: 0 for no effect and ±100 for the full control effect; nearly all actives have a fitted effect of over 60% in size)
# Outline: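 Reactions contain 5nM enzyme, 10uM Luciferin-H EGE (KM) and 50mM KPO4; compound preincubates 10 min at 37C, NADPH regeneration starts turnover for 60 min. Luminescence after detection reagent gives activity.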
# [11] = target: Guanine nucleotide-binding protein G(i) subunit alpha-1 (Homo sapiens) (UniProt P63096); assay: qHTS Assay for Inhibitors of RGS12 GoLoco Motif Activity (Green Fluorophore) (AID 879; active = well fitted curve in the direction sought with a large enough effect; an effect the other way counts as inactive or inconclusive;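 also: 0% = labeled peptide with Gαi1 and full inhibition = labeled peptide alone without protein; negative values mean loss of peptide binding seen as reduced polarization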)
# Outline: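 Fluorescence polarization assay: 50 nM Gαi1 with 10 nM FITC-labeled RGS12 GoLoco peptide in 10 mM Tris pH 7.5, 150 mM NaCl, 0.1 mM GDP, 0.05% NP40, 10 min at room temperature with compound.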
# [12] = qHTS Assay for Identification of Small Molecule Agonists for Thrombopoietin (TPO) Signaling Pathway (AID 917; active = well fitted curve in the direction sought with a large enough effect; an effect the other way counts as inactive or inconclusive; also: % is scaled to controls: 0 for no effect and ±100 for the full control effect)
# Outline: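 Murine Ba/F3 cells expressing human TPO receptor and GPIIb-promoter luciferase, IL-3-starved overnight, given compound plus TPO at 26 pM (EC50). After 24 h at 37 C, 5% CO2, luminescence read.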
# [13] = target: Muscarinic acetylcholine receptor M1 (Rattus norvegicus) (UniProt P08482); assay: qHTS Assay for Antagonists of Acetylcholine Muscarinic M1 Receptor: Measurement of IP-One Response (AID 944; active = well fitted curve in the direction sought with a large enough effect; an effect the other way counts as inactive or inconclusive; also: nearly all actives have a fitted effect of over 75% in size)
# Outline: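 Steps: plate transfected CHO-M1 cells overnight; add test compound, 10 min; add carbachol (200 nM, EC80) in stimulation buffer with LiCl; incubate 30 min; add labelled IP1 tracer and anti-IP1 antibody in lysis buffer; read HTRF after 10 min.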
# [14] = target: Pyruvate kinase (Leishmania mexicana) (UniProt Q27686); assay: qHTS Validation Assay for Inhibitors of Leishmania Mexicana Pyruvate Kinase (AID 945; active = well fitted curve in the direction sought with a large enough effect; an effect the other way counts as inactive or inconclusive;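 also: 0% = DMSO only neutral control wells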)
# Outline: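 Eight-point qHTS titrations; enzyme 0.2 nM LmPYK (E451W mutant); substrates 0.5 mM PEP, 0.1 mM ADP; 7 mM MgCl2; 1 h room temperature; PKLight luminescence normalized to neutral control.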
# [15] = target: Pyruvate kinase PKM (Homo sapiens) (UniProt P14618); assay: qHTS Assay for Activators of Human Muscle Pyruvate Kinase (AID 954; active = well fitted curve in the direction sought with a large enough effect, not every such curve was filed as active;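 also: 0% = uninhibited enzyme and -100% = no enzyme or full thiadiazolimine inhibition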)
# Outline: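 Luminescence from a luciferase ATP-detection/stop reagent reported PKM2 activity. Reactions contained 0.1 nM purified human enzyme, 0.5 mM PEP, 0.1 mM ADP and 7 mM MgCl2 at pH 7.2, run 1 h at RT.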
# [16] = target: Alpha-galactosidase A (Homo sapiens) (UniProt P06280); assay: Counterscreen for Glucocerebrosidase Inhibitors: qHTS Assay for Human alpha-Galactosidase at pH 4.5 (AID 992; active = well fitted curve in the direction sought with a large enough effect; an effect the other way counts as inactive or inconclusive; also: 0% is about no effect)
# Outline: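 Enzyme at 2 nM final was combined with compound (0.7 nM to 77 uM) and 80 uM 4-methylumbelliferyl alpha-D-galactopyranoside in 50 mM citric acid, 0.005% Tween-20, pH 4.5. After 20 min at room temperature, fluorescence was read (Ex 365/Em 440 nm); AC50 came from Hill fits.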
# [17] = target: alpha-glucosidase (Oryza sativa, rice) (UniProt Q653V4); assay: Counterscreen for Glucocerebrosidase Inhibitors: qHTS Assay for Rice alpha-Glucosidase at pH 5.0 (AID 997; active = well fitted curve in the direction sought with a large enough effect; an effect the other way counts as inactive or inconclusive;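 also: 0% = full activity with enzyme and -100% = basal without enzyme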)
# Outline: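 Rice alpha-glucosidase (4 nM final) with 400 uM 4-methylumbelliferyl-alpha-D-glucopyranoside in citrate buffer pH 5.0, 20 min at room temperature, stopped at pH 10; fluorescence 365/440 nm, compounds 0.7 nM–77 uM, AC50 from Hill fits.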
# [18] = target: Cytochrome P450 3A4 (Homo sapiens) (UniProt P08684); assay: qHTS Assay for Activators of Cytochrome P450 3A4 (AID 885; active = well fitted curve in the direction sought with a large enough effect; an effect the other way counts as inactive or inconclusive; also: nearly all actives have a fitted effect of over 65% in size)
# Outline: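 20nM CYP3A4 + 25uM Luciferin-PPXE (=KM), 200mM KPO4; cpd 10 min RT; NADPH regen, 60 min RT; stop w/ detection buffer, 20 min; luminescence. Normalized to 57 uM ketoconazole.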
# Chain of 3',5'-cyclic-AMP phosphodiesterase 4B (Homo sapiens) (Q07343 whole entry, looked up): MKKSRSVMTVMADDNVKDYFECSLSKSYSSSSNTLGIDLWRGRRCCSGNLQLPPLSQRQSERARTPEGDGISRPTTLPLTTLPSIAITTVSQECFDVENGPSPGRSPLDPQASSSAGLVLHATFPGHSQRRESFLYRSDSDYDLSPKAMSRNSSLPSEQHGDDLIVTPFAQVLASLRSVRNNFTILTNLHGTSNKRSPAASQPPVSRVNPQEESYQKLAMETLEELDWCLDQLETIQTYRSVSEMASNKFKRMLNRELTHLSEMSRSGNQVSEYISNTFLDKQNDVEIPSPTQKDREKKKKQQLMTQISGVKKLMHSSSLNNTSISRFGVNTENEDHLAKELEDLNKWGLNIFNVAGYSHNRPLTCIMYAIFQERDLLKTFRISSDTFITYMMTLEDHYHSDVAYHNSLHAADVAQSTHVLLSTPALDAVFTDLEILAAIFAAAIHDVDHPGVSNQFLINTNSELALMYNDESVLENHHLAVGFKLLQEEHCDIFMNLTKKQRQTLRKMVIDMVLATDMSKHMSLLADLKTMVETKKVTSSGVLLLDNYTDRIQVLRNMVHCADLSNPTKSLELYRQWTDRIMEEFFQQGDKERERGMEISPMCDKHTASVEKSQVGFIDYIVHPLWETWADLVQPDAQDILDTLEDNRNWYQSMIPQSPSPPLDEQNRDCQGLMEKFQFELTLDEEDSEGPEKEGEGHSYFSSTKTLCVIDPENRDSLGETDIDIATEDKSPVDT
# Chain of Cytochrome P450 1A2 (Homo sapiens) (P05177 whole entry, looked up): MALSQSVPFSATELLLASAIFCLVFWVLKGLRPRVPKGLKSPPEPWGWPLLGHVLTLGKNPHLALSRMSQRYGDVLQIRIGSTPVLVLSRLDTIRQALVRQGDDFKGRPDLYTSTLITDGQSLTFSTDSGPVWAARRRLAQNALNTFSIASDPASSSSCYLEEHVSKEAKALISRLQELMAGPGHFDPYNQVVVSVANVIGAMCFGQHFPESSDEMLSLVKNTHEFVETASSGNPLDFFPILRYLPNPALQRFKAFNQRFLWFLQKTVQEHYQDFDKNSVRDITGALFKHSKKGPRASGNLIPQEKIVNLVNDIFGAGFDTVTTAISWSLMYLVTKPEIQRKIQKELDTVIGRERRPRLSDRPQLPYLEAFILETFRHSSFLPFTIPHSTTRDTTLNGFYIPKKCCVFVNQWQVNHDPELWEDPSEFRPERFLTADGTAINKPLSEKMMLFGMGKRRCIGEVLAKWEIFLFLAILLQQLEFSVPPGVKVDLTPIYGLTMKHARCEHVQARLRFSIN
# Chain of Glucocorticoid receptor (Homo sapiens) (P04150 whole entry, looked up, the tested form may be a part): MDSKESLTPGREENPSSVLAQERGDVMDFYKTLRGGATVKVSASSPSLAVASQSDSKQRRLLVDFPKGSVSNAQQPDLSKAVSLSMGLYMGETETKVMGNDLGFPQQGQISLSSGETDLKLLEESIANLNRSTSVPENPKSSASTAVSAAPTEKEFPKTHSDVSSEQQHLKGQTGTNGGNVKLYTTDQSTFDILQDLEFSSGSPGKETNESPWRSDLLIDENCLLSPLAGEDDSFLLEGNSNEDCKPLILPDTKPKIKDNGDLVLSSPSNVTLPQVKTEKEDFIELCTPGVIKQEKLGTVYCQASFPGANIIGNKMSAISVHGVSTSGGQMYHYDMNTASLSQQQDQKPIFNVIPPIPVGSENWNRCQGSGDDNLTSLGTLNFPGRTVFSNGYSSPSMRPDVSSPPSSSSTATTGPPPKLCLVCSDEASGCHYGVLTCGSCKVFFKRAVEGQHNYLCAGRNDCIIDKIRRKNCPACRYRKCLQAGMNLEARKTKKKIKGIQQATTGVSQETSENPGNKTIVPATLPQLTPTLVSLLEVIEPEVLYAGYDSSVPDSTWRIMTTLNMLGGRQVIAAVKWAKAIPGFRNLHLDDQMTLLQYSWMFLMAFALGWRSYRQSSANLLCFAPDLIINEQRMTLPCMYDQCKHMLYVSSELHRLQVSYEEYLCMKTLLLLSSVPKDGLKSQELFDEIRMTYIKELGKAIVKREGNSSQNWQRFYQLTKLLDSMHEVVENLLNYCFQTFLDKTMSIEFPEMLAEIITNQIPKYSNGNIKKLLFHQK
# Chain of Cytochrome P450 2D6 (Homo sapiens) (P10635 whole entry, looked up): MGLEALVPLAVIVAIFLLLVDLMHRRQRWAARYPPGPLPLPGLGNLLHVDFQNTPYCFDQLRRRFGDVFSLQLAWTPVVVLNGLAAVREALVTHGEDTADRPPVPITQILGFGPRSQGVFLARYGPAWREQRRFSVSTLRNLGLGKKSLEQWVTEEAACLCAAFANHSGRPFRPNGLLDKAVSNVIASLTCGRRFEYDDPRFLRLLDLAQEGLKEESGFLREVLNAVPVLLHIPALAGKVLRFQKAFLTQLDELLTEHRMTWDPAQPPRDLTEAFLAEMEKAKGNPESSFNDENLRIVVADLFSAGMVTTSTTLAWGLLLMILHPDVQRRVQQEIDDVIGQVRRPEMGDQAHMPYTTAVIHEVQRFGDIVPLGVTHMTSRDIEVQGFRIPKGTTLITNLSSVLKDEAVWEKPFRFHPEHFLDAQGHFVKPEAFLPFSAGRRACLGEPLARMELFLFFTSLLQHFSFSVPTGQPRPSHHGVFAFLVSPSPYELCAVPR
# Chain of Guanine nucleotide-binding protein G(i) subunit alpha-1 (Homo sapiens) (P63096 whole entry, looked up): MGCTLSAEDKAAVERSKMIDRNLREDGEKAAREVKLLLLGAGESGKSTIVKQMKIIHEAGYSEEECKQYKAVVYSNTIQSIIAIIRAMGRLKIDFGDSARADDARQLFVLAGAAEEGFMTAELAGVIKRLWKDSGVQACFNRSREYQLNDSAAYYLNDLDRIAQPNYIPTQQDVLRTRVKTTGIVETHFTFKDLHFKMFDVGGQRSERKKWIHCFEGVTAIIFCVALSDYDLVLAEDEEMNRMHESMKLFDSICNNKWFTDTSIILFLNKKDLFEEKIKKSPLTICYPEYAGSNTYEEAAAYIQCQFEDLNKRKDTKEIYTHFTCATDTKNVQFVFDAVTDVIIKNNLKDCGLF
# Chain of Pyruvate kinase PKM (Homo sapiens) (P14618 whole entry, looked up): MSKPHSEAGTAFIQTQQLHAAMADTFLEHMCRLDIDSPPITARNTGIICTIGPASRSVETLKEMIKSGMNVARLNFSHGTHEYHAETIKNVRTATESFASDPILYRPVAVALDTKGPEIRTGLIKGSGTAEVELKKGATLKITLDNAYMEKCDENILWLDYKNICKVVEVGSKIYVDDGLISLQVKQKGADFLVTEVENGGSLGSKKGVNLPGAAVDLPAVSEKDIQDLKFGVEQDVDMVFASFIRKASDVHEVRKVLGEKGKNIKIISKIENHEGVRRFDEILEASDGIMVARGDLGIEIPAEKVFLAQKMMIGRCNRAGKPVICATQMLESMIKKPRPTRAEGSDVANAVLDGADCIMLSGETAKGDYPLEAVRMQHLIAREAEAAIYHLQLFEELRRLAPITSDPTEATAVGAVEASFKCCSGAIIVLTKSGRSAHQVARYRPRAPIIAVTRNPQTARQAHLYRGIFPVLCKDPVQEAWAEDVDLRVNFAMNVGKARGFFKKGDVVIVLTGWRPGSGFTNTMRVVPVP
# Chain of Pyruvate kinase (Leishmania mexicana) (Q27686 2-499 E452W): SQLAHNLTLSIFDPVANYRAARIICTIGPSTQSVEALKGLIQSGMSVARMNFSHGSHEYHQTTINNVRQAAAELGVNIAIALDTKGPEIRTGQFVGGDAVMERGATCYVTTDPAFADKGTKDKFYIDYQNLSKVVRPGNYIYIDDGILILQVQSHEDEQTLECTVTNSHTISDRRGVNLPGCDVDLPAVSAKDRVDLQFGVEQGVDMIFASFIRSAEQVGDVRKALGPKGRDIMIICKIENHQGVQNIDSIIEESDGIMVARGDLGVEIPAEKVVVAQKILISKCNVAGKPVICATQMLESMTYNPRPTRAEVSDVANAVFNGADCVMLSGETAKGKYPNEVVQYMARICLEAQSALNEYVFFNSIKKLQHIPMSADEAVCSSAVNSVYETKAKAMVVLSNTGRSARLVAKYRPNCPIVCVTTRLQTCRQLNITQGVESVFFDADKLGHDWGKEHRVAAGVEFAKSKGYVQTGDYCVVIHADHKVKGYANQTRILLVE
# Chain of Alpha-galactosidase A (Homo sapiens) (P06280 whole entry, looked up): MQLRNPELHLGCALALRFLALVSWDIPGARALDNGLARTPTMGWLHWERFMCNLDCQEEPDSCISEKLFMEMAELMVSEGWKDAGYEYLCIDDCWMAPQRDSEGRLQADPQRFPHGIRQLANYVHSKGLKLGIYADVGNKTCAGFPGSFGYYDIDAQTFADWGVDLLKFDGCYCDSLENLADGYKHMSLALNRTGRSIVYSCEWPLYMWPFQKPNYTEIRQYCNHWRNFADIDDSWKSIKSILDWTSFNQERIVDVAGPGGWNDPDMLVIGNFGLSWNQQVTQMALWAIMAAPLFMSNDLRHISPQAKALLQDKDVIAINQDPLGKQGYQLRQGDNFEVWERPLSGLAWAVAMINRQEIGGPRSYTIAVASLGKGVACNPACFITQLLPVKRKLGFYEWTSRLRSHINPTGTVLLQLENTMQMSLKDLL
# Chain of Muscarinic acetylcholine receptor M1 (Rattus norvegicus) (P08482 whole entry, looked up): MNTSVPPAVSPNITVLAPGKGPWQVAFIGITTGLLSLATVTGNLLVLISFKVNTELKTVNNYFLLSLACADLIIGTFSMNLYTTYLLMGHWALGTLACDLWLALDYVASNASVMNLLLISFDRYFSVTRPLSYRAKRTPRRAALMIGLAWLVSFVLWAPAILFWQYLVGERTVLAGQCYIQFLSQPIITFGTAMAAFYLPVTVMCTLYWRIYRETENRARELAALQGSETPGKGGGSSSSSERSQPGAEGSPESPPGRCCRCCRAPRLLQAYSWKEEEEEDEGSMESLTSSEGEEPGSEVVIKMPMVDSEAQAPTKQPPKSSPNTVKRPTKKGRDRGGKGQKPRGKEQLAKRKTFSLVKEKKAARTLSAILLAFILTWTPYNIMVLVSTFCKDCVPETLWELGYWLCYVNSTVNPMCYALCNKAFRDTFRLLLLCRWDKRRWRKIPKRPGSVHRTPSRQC
smiles,measurement,setting,value
CCOC(=O)CC1=C(C(=O)OCC)C(c2ccc(OC)c(OC)c2)C(C#N)=C(N)O1 (stereo not drawn),"activity change, negative = inhibition",[1],1.15%
same,"activity change, negative = inhibition",[2],-21.5%
same,"activity, negative = inhibition",[3],5.77%
CCN1CCC[C@@H]1CNC(=O)c1c(OC)ccc(I)c1O,"activity change, negative = inhibition",[1],-2.43% [at 38 µM]
same,Potency,[4],15.8 µM (active)
same,"activity, negative = inhibition",[3],-4.45% [at 38 µM]
same,Potency,[5],> 46 µM
same,Potency,[6],> 46 µM
same,Potency,[7],inactive
same,Potency,[8],inactive
same,Potency,[9],0.199 µM (active)
same,Potency,[10],inactive
CCCCCCCCCCCCCCCCCCNC(=O)OC[C@@H](COP(=O)([O-])OCC[n+]1ccsc1)OC,"activity change, negative = inhibition",[1],1.14% [at 38 µM]
same,Potency,[4],inactive
same,"activity, negative = inhibition",[3],-15% [at 38 µM]
same,Potency,[5],> 46 µM
same,Potency,[6],> 46 µM
same,Potency,[7],inactive
same,Potency,[8],inactive
same,outcome,[11],inactive
same,Potency,[12],inactive
same,Potency,[13],inactive
same,Potency,[14],inactive
same,outcome,[15],inactive
same,outcome,[16],inactive
same,outcome,[17],inactive
COc1cccc2c1C(=O)c1c(O)c3c(c(O)c1C2=O)C[C@](O)(C(C)=O)C[C@H]3O[C@@H]1C[C@H](N)[C@H](O)[C@H](C)O1,"activity change, negative = inhibition",[1],-116% (active)
same,Potency,[4],inactive
same,Potency,[5],> 20.6 µM
same,Potency,[6],> 20.6 µM
same,Potency,[8],inactive
same,Potency,[18],inactive
same,Potency,[9],inactive
COc1ccccc1-c1c(C)oc2c(CN3CCN(C)CC3)c(O)ccc2c1=O,"activity change, negative = inhibition",[1],1.13%
same,"activity change, negative = inhibition",[2],5.13%
same,"activity, negative = inhibition",[3],4.08%
Cc1cc(C)nc(N(C#N)S(=O)(=O)c2ccccc2Cl)n1,"activity change, negative = inhibition",[1],0.835%
same,"activity change, negative = inhibition",[2],-12.4%
same,"activity, negative = inhibition",[3],-19.9%
same,Potency,[5],> 20.6 µM
COc1cc(C(=O)Nc2nccs2)cc(OC)c1OC,"activity change, negative = inhibition",[1],12.8%
same,"activity change, negative = inhibition",[2],-2.54%
same,"activity, negative = inhibition",[3],-9.15%
same,Potency,[5],> 20.6 µM
Cn1c(Cn2cnc(Cl)c2Cl)nc2ccccc21,"activity change, negative = inhibition",[1],2.26%
same,"activity change, negative = inhibition",[2],-0.211%
same,"activity, negative = inhibition",[3],7.94%
same,Potency,[5],> 20.6 µM
Cc1nnc2n(-c3ccccc3)c(=O)c3c4c(sc3n12)COC(C)(C)C4,"activity change, negative = inhibition",[1],4.08%
same,"activity change, negative = inhibition",[2],-10.7%
same,"activity, negative = inhibition",[3],-0.141%
same,Potency,[5],> 20.6 µM
C=CCOC(=O)C1=C(C)OC(N)=C(C#N)C1c1ccoc1 (stereo not drawn),"activity change, negative = inhibition",[1],21.2%
same,"activity change, negative = inhibition",[2],-14.1%
same,"activity, negative = inhibition",[3],-0.879%
same,Potency,[5],> 20.6 µM
Cc1ccc(S(=O)(=O)NC(=O)NCc2ccc3c(c2)OCO3)cc1,"activity change, negative = inhibition",[1],12.9%
same,"activity change, negative = inhibition",[2],-5.13%
same,"activity, negative = inhibition",[3],0.559%
same,Potency,[5],> 20.6 µM
O=C(C1=C(O)C(=O)N(CCN2CCOCC2)C1c1cccnc1)c1cc2ccccc2o1 (stereo not drawn),"activity change, negative = inhibition",[1],8.94%
same,"activity change, negative = inhibition",[2],-4.55%
same,"activity, negative = inhibition",[3],3.87%
same,Potency,[5],> 20.6 µM
N#CCCSCc1ccc(OCC(=O)O)cc1,"activity change, negative = inhibition",[1],2.01%
same,"activity change, negative = inhibition",[2],-0.583%
same,"activity, negative = inhibition",[3],0.185%
same,Potency,[5],> 20.6 µM
O=C1C(=O)N(CCN2CCOCC2)C(c2ccccn2)/C1=C(/O)c1ccccc1 (stereo not drawn),"activity change, negative = inhibition",[1],-4.12%
same,"activity change, negative = inhibition",[2],3.29%
same,"activity, negative = inhibition",[3],-1.75%
same,Potency,[5],> 20.6 µM
CCCOc1ccccc1C(=O)NCCCC(=O)O,"activity change, negative = inhibition",[1],-0.71%
same,"activity change, negative = inhibition",[2],-4.04%
same,"activity, negative = inhibition",[3],8.1%
same,Potency,[5],> 20.6 µM
CCCC(=O)Nn1cnc2c(c1=O)C1(CCCC1)Cc1ccccc1-2,"activity change, negative = inhibition",[1],-5.55%
same,"activity change, negative = inhibition",[2],-0.237%
same,"activity, negative = inhibition",[3],-0.176%
same,Potency,[5],> 20.6 µM
Cc1cccc(-c2nnc3n2N=C(c2ccc(Br)cc2)CS3)c1,"activity change, negative = inhibition",[1],11.1%
same,"activity change, negative = inhibition",[2],-1.71%
same,"activity, negative = inhibition",[3],7.64%
same,Potency,[5],> 20.6 µM
N#Cc1c(N)nc(SCC(=O)NCCc2ccccc2)c(C#N)c1-c1cccs1,"activity change, negative = inhibition",[1],0.711%
same,"activity change, negative = inhibition",[2],15.3%
same,"activity, negative = inhibition",[3],5.35%
same,Potency,[5],> 20.6 µM

# Source: PubChem BioAssay (NCATS)
